Measurements from PubChem BioAssay AID652010 (The Scripps Research Institute Molecular Screening Center, 2013).
Among all 370,000 compounds or so, about 4,100 (1.1%) were called active.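 The calls were made as follows: active = inhibition above the mean over all tested compounds plus 3 SD (cut at about 3.6% in these data); inactive = the rest.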 This excerpt belongs to a sample that is enriched for actives.

Test: relief of DAX-1 repression of SF-1 activity – cell-based, luminescence, SF-1 (NR5A1), full-length DAX-1, primary screen (AID 652010);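 also: 0% = DAX-1 cells with DMSO and 100% = cells lacking DAX-1 with DMSO; higher inhibition means more luminescence from relief of DAX-1 repression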
Conditions: HEK293T StAR-luciferase reporter, SF-1/DAX-1 repression relief; at 6.8 µM; hits give high values

inhibition, active:
CC[C@]1(O)CC2CN(CCc3c([nH]c4ccccc34)[C@@](C(=O)OC)(c3cc4c(cc3OC)N(C=O)[C@H]3[C@@](O)(C(=O)OC)[C@H](OC(C)=O)[C@]5(CC)C=CCN6CC[C@]43[C@@H]65)C2)C1 (stereo partly specified) 12.9%
COc1cc(C2c3cc4c(cc3C(O)C3COC(=O)C23)OCO4)cc(OC)c1OC (stereo unspecified) 7.49%
CCSc1nnc(NC(=O)c2ccc(C)cc2)s1 5.52%
Cc1ccc(NC(=O)c2csc3c2CCCC3)cc1 4.28%
CCc1ccc(NC(=O)N2CCc3ccccc3C2)cc1 6%

inhibition, inactive:
COc1cccc(C(=O)Nc2ccc3nc4n(c(=O)c3c2)CCCCC4)c1 -0.05%
Cc1ccc(C(=O)Nc2ccc3c(c2)OCCO3)cc1S(=O)(=O)N1CCOCC1 1.01%
N#Cc1ccc(OC[C@@H](O)CN2CCC(C(O)(c3ccccc3)c3ccccc3)CC2)c(F)c1 -0.27%
COc1cc(SC)ccc1C(=O)Nc1nc(C)cs1 -3.74%
Nc1nc2c(ncn2[C@@H]2O[C@H](C(=O)N[C@H](Cc3ccccc3)C(=O)NCC3CCCCC3)[C@@H](O)[C@H]2O)c(=O)[nH]1 1.02%
O=C(CCc1ccccc1)Nc1ccc(NC(=O)C2CC2)nc1 -0.05%
COc1ccc(NC(=O)C2=CC(c3ccc(OC)c(OC)c3)=NS(=O)(=O)N2C)cc1 -5%
CN(C(N)=NC(=O)/C=C/c1ccccc1)C(C#Cc1ccccc1)Cc1ccccc1 (stereo unspecified) 1.3%
COc1cc(OC)cc(-c2cc3ccc(F)cc3cn2)c1 1.37%
CCCCC[C@H](C)N1C[C@@H](COCc2ccccc2)Oc2cc(N3CC[C@@H](N(C)C)C3)ccc2S1(=O)=O 0.28%
O=C(NCCCCCCCCCNC(=O)C(F)(F)F)C(F)(F)F 0.58%
CC(CCN1CCC(C(O)(c2ccccc2)c2ccccc2)CC1)Oc1ccc(C(F)(F)F)cc1 (stereo unspecified) -0.91%
C[C@@H](NC(=O)c1ccccc1OCC(=O)Nc1ccc(I)cc1)C(=O)N(C)Cc1ccccc1 -1.33%
Clc1ccc(-n2c(COc3ccccc3)nnc2SCc2nc3ccccc3[nH]2)cc1 0.06%
COc1ccc(CNC(=O)CSc2n[nH]c(N)n2)cc1OC -0.05%
COC(=O)C[C@H]1CC[C@H]2[C@H](COc3ccc(NC(=O)C4CC4)cc3C(=O)N2C)O1 1.68%
CC(C)(C)C(c1nc2ccccc2[nH]1)n1c(Cc2csc3ccccc23)nc2ccccc21 (stereo unspecified) 0.83%
COC(=O)[C@]12C[C@H](CC(=O)NCCc3ccccc3OC)C(=O)N(Cc3ccccc3)C1=C[C@H](C(C)C)O[C@@H]2C1CC1 0.15%
COc1ccc(-c2ccc(CN3C(CC(C)C)C(=O)N(Cc4cn(CC5CCCCC5)nn4)CCS3(=O)=O)cc2)cc1 (stereo unspecified) 2.67%
Nn1c(SCC(=O)Nc2ccc(S(N)(=O)=O)cc2)nnc1-c1n[nH]c2c1CCC2 0.11%
O=C(CN1C(=O)c2ccccc2S1(=O)=O)N1CCc2ccccc21 -2.91%
